Measurements taken from PubChem BioAssay (NCATS).
Values joined by “and” are separate entries in the source; they are usually repeats but may differ in a detail not shown here. Equal entries are not always repeated. Results filed as inconclusive are left out. The source holds several records for some structures; these can differ, active in one and inactive in another. Active and inactive are the calls of the source. The call rests on the fitted dose curve; in most records, active means well fitted curve in the direction sought with a large enough effect; inconclusive means small, poorly fitted or top-dose-only effect, or another doubt; inactive means no such curve, though single readings can be large; an effect the other way counts as inactive or inconclusive.

Legend:
[1] = P-glycoprotein substrates identified in KB-8-5-11 adenocarcinoma cell line, qHTS therapeutic library screen (AID 1346987); further: nearly all actives have a fitted effect of over 65% in size; further: potency means the concentration at half of the fitted maximal effect
Summary of the method: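 Compounds are pinned in dose-response onto KB-8-5-11 cells (500 cells/well, colchicine-free medium) and left 72 h at 37 degree C. CellTiter-Glo luminescence then yields AC50 values.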

[2] = NS1 protein of Zika virus - qHTS assay to identify small molecule inhibitors in human HEK 293 cells (AID 1347053); further: series mostly up to about 46 µM; nearly all actives have a fitted effect of over 55% in size
Summary of the method: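 In this cell-based screen, HEK 293 cultures received compound for one hour before Zika MR766 at MOI = 0.5. NS1 was quantified 24 hours later by TR-FRET, normalized to virus-free wells and infected wells.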

[3] = qHTS of pediatric cancer cell lines to identify multiple opportunities for drug repurposing: Primary screen for TC32 cells (AID 1347089); further: nearly all actives have a fitted effect of over 60% in size; further: potency means the concentration at half of the fitted maximal effect
Summary of the method: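 qHTS, TC32, 48 h drug treatment, CellTiter-Glo luminescence as a proxy for metabolically active cells; primary top concentration 46 µM (MIPE 11-pt, NPC 8-pt); confirmatory 11-pt.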

[4] = qHTS of pediatric cancer cell lines to identify multiple opportunities for drug repurposing: Primary screen for SJ-GBM2 cells (AID 1347091); further: potency means the concentration at half of the fitted maximal effect
Summary of the method: (§1)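 Cell viability, CellTiter-Glo luminescence; 500-1,000 cells/well, 8- or 11-point titration, 48 h compound exposure at 37 degrees C, 5% CO2. Controls: DMSO neutral, bortezomib 2.3 µM final as positive.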

[5] = qHTS of pediatric cancer cell lines to identify multiple opportunities for drug repurposing: Primary screen for SK-N-MC cells (AID 1347093); further: potency means the concentration at half of the fitted maximal effect
Summary of the method: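 Metabolically active cells were quantified by ATP-dependent luminescence (CellTiter-Glo, 15 min at room temperature) following 48 h treatment. Cells had been plated at 500-1,000 per well and settled for 5 h beforehand.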

[6] = qHTS of pediatric cancer cell lines to identify multiple opportunities for drug repurposing: Primary screen for NB-EBc1 cells (AID 1347095); further: potency means the concentration at half of the fitted maximal effect
Summary of the method: (§2)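 Viability was measured as metabolically active cells after 48 hours of treatment, read by CellTiter-Glo luminescence. Compounds were tested at multiple final concentrations, giving concentration-response curves.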

[7] = qHTS of pediatric cancer cell lines to identify multiple opportunities for drug repurposing: Primary screen for U-2 OS cells (AID 1347096); further: nearly all actives have a fitted effect of over 50% in size; further: potency means the concentration at half of the fitted maximal effect
Summary of the method: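 Cells (500-1,000/well) rested 5 h, then received compounds for 48 h; metabolically active cells were measured by CellTiter-Glo luminescence. Final concentrations spanned up to 46 µM (MIPE, 11-point) or 0.59 nM-46 µM (NPC, 8-point) in primary screens, 11-point in follow-ups.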

[8] = qHTS of pediatric cancer cell lines to identify multiple opportunities for drug repurposing: Primary screen for Saos-2 cells (AID 1347097); further: nearly all actives have a fitted effect of over 40% in size; further: potency means the concentration at half of the fitted maximal effect
Summary of the method: as §2

[9] = qHTS of pediatric cancer cell lines to identify multiple opportunities for drug repurposing: Primary screen for DAOY cells (AID 1347090); further: nearly all actives have a fitted effect of over 55% in size; further: potency means the concentration at half of the fitted maximal effect
Summary of the method: as §1

[10] = qHTS of pediatric cancer cell lines to identify multiple opportunities for drug repurposing: Primary screen for A673 cells (AID 1347092); further: nearly all actives have a fitted effect of over 45% in size; further: potency means the concentration at half of the fitted maximal effect
Summary of the method: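 Luminescence from CellTiter-Glo, taken after 15 min at room temperature, served as the proxy for metabolically active cells following 48 h treatment. Both potency and efficacy were taken from curves fitted to the titration data.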

[11] = qHTS of pediatric cancer cell lines to identify multiple opportunities for drug repurposing: Primary screen for BT-37 cells (AID 1347094); further: potency means the concentration at half of the fitted maximal effect
Summary of the method: as §2

Measured: Potency

O=C(Nc1ccc(OC(F)(F)F)cc1)c1sccc1NCc1ccnc2ccccc12
active: [5] 26.4 µM | [8] 18.7 µM
not listed: [9] | [10] | [11]
inactive: all other assays above

O=S(=O)(O)c1ccc2cc(N=Nc3cc(S(=O)(=O)O)c4cccnc4c3O)ccc2c1
inactive: [1] | [2] | [3] | [4] | [7]
active: [5] 18.7 µM

Cc1ccccc1-n1c(Cn2nc(-c3cccc(O)c3)c3c(N)ncnc32)nc2cccc(C)c2c1=O
inactive: [1] | [2]
active: [9] 1.18 µM | [4] 0.0166 µM | [10] 0.0047 µM | [5] 0.0418 µM | [11] 0.0544 µM | [6] 0.0743 µM | [8] 0.059 µM

COc1ccc(CCC(=O)Nc2nc3ccc(Cl)cc3s2)cc1OC
active: [10] 18.7 µM
inactive: [1] | [2] | [4] | [6] | [7]

CC(C)C[C@@H](C(=O)N[C@H](C(=O)OC1CCCC1)c1ccccc1)[C@H](O)C(=O)NO
inactive: [7]
active: [1] 20.9 µM | [4] 20.9 µM | [10] 14.8 µM | [5] 18.7 µM | [11] 24.3 µM | [6] 18.7 µM | [8] 16.6 µM

O=C(c1ccc(F)c(F)c1Nc1ccc(I)cc1F)N1CC(O)([C@H]2CCCCN2)C1
active: [1] 20.9 µM | [4] 4.69 µM | [10] 0.0235 µM | [5] 1.48 µM | [11] 1.09 µM | [6] 1.66 µM | [7] 14.8 µM | [8] 1.87 µM
inactive: [3]

CN1CCC(COc2cnc(-c3cccc(Cn4nc(-c5cccc(C#N)c5)ccc4=O)c3)nc2)CC1
active: [9] 23.5 µM | [4] 0.0083 µM | [10] 0.148 µM | [5] 0.148 µM
inactive: [3] | [11] | [7] | [8]
inactive and 16.4 µM (active): [1]

C=CC(=O)Nc1cccc(Sc2nc(Nc3ccc(N4CCN(C)CC4)cc3)ncc2Cl)c1
active: [1] 23.1 µM | [9] 2.35 µM | [10] 1.48 µM | [5] 2.64 µM | [6] 9.35 µM

CC(C)C[C@@H](N)[C@H](O)C(=O)N[C@H](C(=O)N[C@H](C(=O)N[C@@H](CC(=O)O)C(=O)O)C(C)C)C(C)C
not listed: [2] | [5] | [9]
inactive: all other assays above

CN(C)CCOc1cc(-c2cn[nH]c2)ccc1NC(=O)C1COc2ccccc2O1 (stereo not drawn)
active: [10] 18.7 µM | [5] 8.33 µM | [8] 2.96 µM
not listed: [2]
inactive: all other assays above

NCC1CCC(C(=O)O)CC1 (stereo not drawn)
not listed: [2] | [8]
inactive: all other assays above

CC1(C)C(N(O)C(=O)Nc2ccc(Cl)cc2)N(c2ccc(Cl)cc2)C(=O)N1CC(=O)NN=CC=Cc1ccc([N+](=O)[O-])o1 (stereo not drawn)
active: [4] 18.7 µM | [10] 23.5 µM
inactive: [1] | [3] | [7]

O[C@@H](COc1cccc2ncccc12)CN1CCN(C2c3ccccc3[C@@H]3[C@H](c4ccccc42)C3(F)F)CC1 (stereo partly drawn)
active: [9] 11.8 µM | [4] 3.35 µM | [10] 14.8 µM | [5] 9.35 µM | [6] 4.73 µM
inactive: [1] | [3]

CC(=O)Nc1cccc(-n2c(=O)n(C3CC3)c(=O)c3c(Nc4ccc(I)cc4F)n(C)c(=O)c(C)c32)c1
inactive: [1] | [3] | [4] | [11]
active: [5] 7.43 µM

N#Cc1ccc(Oc2ccc3c(c2)COB3O)cc1
inactive: [1] | [3] | [9] | [10] | [7] | [8]
active: [5] 14.8 µM

OC1CCC(Nc2ncc3nc(Nc4c(F)cc(F)cc4F)n([C@@H]4CCOC4)c3n2)CC1 (stereo partly drawn)
active: [4] 9.35 µM | [10] 9.35 µM | [6] 5.26 µM
inactive: [1] | [3]

CCCCCCOC(=O)N=C(N)c1ccc(NCc2nc3cc(C(=O)N(CCC(=O)OCC)c4ccccn4)ccc3n2C)cc1
inactive: [1] | [9] | [7]
active: [4] 18.7 µM | [10] 14.8 µM | [5] 29.6 µM

Cc1cccc(-c2[nH]c(C(C)(C)C)nc2-c2ccc3c(c2)OCO3)n1
active: [1] 10.3 µM | [3] 8.29 µM | [4] 4.69 µM | [10] 4.69 µM | [5] 2.96 µM | [11] 6.11 µM | [8] 0.418 µM

CCC(=C(CC)c1ccc(O)cc1)c1ccc(O)cc1
active: [10] 18.7 µM | [5] 4.18 µM | [11] 21.7 µM | [6] 5.9 µM
inactive: [1] | [3] | [7]

C[C@@H](O[C@H]1OCCN(Cc2n[nH]c(=O)[nH]2)[C@@H]1c1ccc(F)cc1)c1cc(C(F)(F)F)cc(C(F)(F)F)c1
active: [1] 20.9 µM | [4] 23.5 µM | [11] 27.3 µM | [6] 23.5 µM | [8] 26.4 µM
inactive: [3] | [7]

CC(C)c1onc(-c2c(Cl)cccc2Cl)c1COc1ccc(C=Cc2cccc(C(=O)O)c2)c(Cl)c1
inactive: [1] | [3] | [7] | [8]
active: [5] 16.6 µM
